From PubChem BioAssay
GDH-TPI counter-1 = counter-screen for M. tuberculosis FBA inhibitors: GDH-TPI coupled enzymes; AID 588335; inhibition, % at 4.8 µM; 360,000 compounds, 1.2% hits; GDH-TPI coupled enzyme counterscreen, NADH absorbance; in the data active = inhibition above about 30%;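 also: 0% = DMSO wells and 100% = wells lacking the enzyme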
Mtb FBA inh = inhibitors of M. tuberculosis fructose-bisphosphate aldolase | P9WQA3 | purified M. tuberculosis FBA, fluorescence read-out | inhibition, % at 1 µM | 360,000 compounds, 2.3% hits | AID 588726;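 also: 0% = vehicle and 100% = reference inhibitor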
Mtb betalactam = beta-lactam sensitization of Mtb H37Rv; inhibition, % at 25 µM; 330,000 compounds, 0.27% hits; M. tuberculosis H37Rv growth with meropenem, percent inhibition; call rule not given here;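 also: growth measured after seven days incubation then overnight dye step; 0% = bacteria only wells and 100% = bacteria with antibiotic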
RecA splice inh = Mtb RecA intein splicing inhibition; inhibition, % (concentration not given with the values); 290,000 compounds, 0.75% hits; cell-free RecA intein splicing, fluorescence; AID 2221; in the data active = inhibition above about 30%;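 also: 0% = vehicle wells and 100% = reference inhibitor control wells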
Rv3671c protease = Rv3671c (M. tuberculosis) protease inhibition; P9WHR9; inhibition, % at 5.96 µM; 320,000 compounds, 0.048% hits; AID 2606; in the data active = inhibition above about 38%;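 also: extracellular domain of Rv3671c used as enzyme; 0% = enzyme with DMSO and 100% = no enzyme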
UGM FP inh = inhibitors of M. tuberculosis UDP-galactopyranose mutase; purified UGM, fluorescence polarization probe displacement; inhibition, % at 10 µM; 320,000 compounds, 0.06% hits; AID 504406; in the data active = inhibition above about 10%, passing the limit was not always enough
Target sequence (P9WIQ1 whole entry, looked up): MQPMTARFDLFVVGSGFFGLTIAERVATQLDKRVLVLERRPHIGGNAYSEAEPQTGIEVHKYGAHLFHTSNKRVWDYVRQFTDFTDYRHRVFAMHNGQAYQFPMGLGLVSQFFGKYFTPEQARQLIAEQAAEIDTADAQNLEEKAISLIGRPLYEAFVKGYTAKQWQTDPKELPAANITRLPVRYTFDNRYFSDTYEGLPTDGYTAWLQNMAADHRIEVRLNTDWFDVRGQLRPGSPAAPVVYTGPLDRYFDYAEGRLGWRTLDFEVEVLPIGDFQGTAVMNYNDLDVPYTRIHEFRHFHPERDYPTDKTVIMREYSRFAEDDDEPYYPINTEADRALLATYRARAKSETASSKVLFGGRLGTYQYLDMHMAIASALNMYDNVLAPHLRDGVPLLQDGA
Mtb FBA inh conf = confirmation of M. tuberculosis fructose-bisphosphate aldolase inhibitors; shares compounds with Mtb FBA inh; purified M. tuberculosis FBA, fluorescence read-out; inhibition, % at 1 µM; 5,600 compounds, 78% hits;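 also: 0% = vehicle wells and 100% = reference inhibitor wells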
GDH-TPI counter-2 = inhibits GDH-TPI coupling enzymes, flagging Mtb FBA hits. shares compounds with Mtb FBA inh. GDH-TPI coupled enzyme counterscreen, fluorescence. inhibition, % at 1 µM. 5,600 compounds, 81% hits. AID 652141; in the data active = inhibition above about 10%
The depositor's hits bear a star; · = no result shown; + = active, no number. Compounds with a hit are over-represented: about 4% of the library has one in this group of screens. Rule as the data show it, unless noted: active = inhibition above about 27%; inactive = the rest.

SMILES	GDH-TPI counter-1	Mtb FBA inh	Mtb betalactam	RecA splice inh	Rv3671c protease	UGM FP inh	Mtb FBA inh conf	GDH-TPI counter-2
O=C(COc1ccc(F)cc1)Nc1nnc(-c2ccncc2)s1	25	47*	2	-2	2	2	90*	66*
CCN(CC)c1ccc(-c2n[nH]c(=S)n2-c2ccccc2)cc1	8	37*	0	1	1	2	86*	68*
CCC1(c2ccc(F)cc2)NC(=O)N(CC(=O)N2c3ccccc3NC(=O)C2(C)C)C1=O (configuration not stated)	5	1	-6	2	-2	0	·	·
COc1ccc2cc(-c3nc4ccccc4n3C)c(=O)oc2c1	39*	59*	12	-36	9	-2	198*	+
CCOc1cc(S(=O)(=O)N2CCN(S(=O)(=O)CC)CC2)c(OCC)cc1-n1cnnn1	1	9	4	0	-11	-3	·	·
C(=C\c1nc(-c2ccncc2)no1)/c1ccccc1	14	-1	4	-1	-5	0	·	·
CCC(Oc1ccccc1)C(=O)Nc1ccccc1C(=O)N1CCOCC1 (configuration not stated)	2	3	-5	-9	-8	0	·	·
COc1ccc(-c2coc3cc(O)ccc3c2=O)cc1	22	35*	0	-2	-4	-1	121*	94*
NC(=O)c1ccsc1NC(=O)COC(=O)c1ccccc1NCc1ccco1	-2	59*	-1	1	-18	-2	50*	32*
Cc1cc(C=O)c2c(c1)C=CC1(Oc3ccccc3C(=O)N1C)O2 (configuration not stated)	·	·	88	6	-6	-1	·	·
CN(CC(=O)Nc1ccc(F)cc1)C(=O)c1cc([N+](=O)[O-])ccc1N1CCOCC1	15	0	-6	-3	3	-3	·	·
Cc1c(OCC(=O)N[C@@H](Cc2ccccc2)C(=O)O)ccc2c1oc(=O)c1ccccc12	12	52*	-3	7	-8	1	+	+
Cc1ccc2[nH]c3c(c2c1)CN(C(=O)CN1CC(C)OC(C)C1)CC3 (configuration not stated)	-3	1	-11	·	4	-2	·	·
O=S(=O)(Nc1ccc(N2CCOCC2)cc1)c1ccc(Cl)s1	1	-7	-3	-8	-9	-1	·	·
O=C(NCCCN1CCOCC1)c1ccc(CNS(=O)(=O)c2ccc(F)cc2)cc1	11	2	-4	1	6	-1	·	·
COc1ccc(C2SCC(=O)N2c2c(C)n(C)n(-c3ccccc3)c2=O)cc1OC (configuration not stated)	-1	47*	3	0	-2	0	58*	45*
O=C(CN1CCCCC1)n1c2ccccc2c2ccccc21	16	-1	3	-5	-3	-1	·	·
COc1cc(C)nc(NS(=O)(=O)c2ccccc2Cl)n1	0	3	7	1	2	0	·	·
COCCOCCn1c(/C=C/c2ccccc2)nc2ccccc21	15	28*	-1	1	-8	2	-4	-4
CCN(CC)C(=O)COc1cc(C)cc2oc(=O)c3c(c12)CCCC3	13	81*	-9	2	·	4	61*	43*
O=C(Nc1ccc(O)c(C(=O)O)c1)Oc1ccccc1	1	73*	16	-3	-5	2	138*	99*
CC(=O)[C@@H]1[C@@H](C(=O)c2ccccc2)[C@]2(C(=O)Nc3ccccc32)[C@H]2C=Cc3cc(F)ccc3N12	7	-4	-4	6	-10	0	·	·
CCC(CC)C1=NN2C(=N)/C(=C/c3ccc(OC(=O)c4ccco4)cc3)C(=O)N=C2S1	10	3	99	8	-1	2	·	·
Fc1ccc(C2=NN(c3ccccc3)C(c3ccco3)C2)cc1 (configuration not stated)	2	48*	-1	-2	12	-4	60*	48*
